Measurements reported in a collection of fitness landscapes (doi:10.1016/j.celrep.2020.107928).
Over roughly 81,000 sequences, “one-hybrid fitness for binding parS DNA” has its median near -0.17; the highest 2% begin near 0.51. What follows is part of a selection rich in the highest values, with near analogues and random picks from the rest.

B1: Caulobacter ParB omega fusion; a variant is named by its letters at X, in order, B8GW30 (parent)
chain: MESVVVGEPGMSEGRRGLGRGLSALLGEVDAAPAQAPGEQLGGSREAPIEILQRNPDQPRRTFREEDLEDLSNSIREKGVLQPILVRPSPDTAGEYQIVAGERAWRAAQRAGLKTVPIMVRELDDLAVLEIGIIENVQRADLNVLEEALSYKVLMEKFERTQENIAQTIGKSXSHVANXMRLLXLPDEVQSYLVSGELTAXHARAIAAAADPVALAKQIIEGGLSVRETEALARKAPNLSAGKSKGGRPPRVKDTDTQALESDLSSVLGLDVSIDHRGSTGTLTITYATLEQLDDLCNRLTRGI

Variants of: B1
Assay: one-hybrid fitness for binding parS DNA (scaled: cognate 1, non-cognate 0); higher = stronger binding
Settings: with parS DNA site
Summary of the method: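 Selection: bacterial one-hybrid in E. coli USO, HIS3 reporter with the site 19 bp from the promoter, 48 hours at 37°C on M9-minus-histidine plus 0.1 mM IPTG and 5 mM 3-AT. Libraries were Caulobacter ParB with four randomised specificity codons, sequenced on Illumina before and after selection. Fitness is the rescaled log change in variant-to-wild-type read ratio, anchored to the cognate and non-cognate sites.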

| Variant | one-hybrid fitness for binding parS DNA |
| --- | --- |
| TDKS | ≤ 0.2 |
| CMDR | ≤ 0.2 |
| TNLK | ≤ 0.2 |
| RLPD | ≤ 0.2 |
| RLIN | 0.38 |
| RLPN | 0.225 |
| RLIS | 1 |
| RLIP | ≤ 0.2 |
| RLPS | 0.86 |
| IHED | ≤ 0.2 |
| PMWM | ≤ 0.2 |
| RFVN | 0.26 |
| RFKG | 0.988 |
| NFKG | ≤ 0.2 |
| RFVG | 0.77 |
| NFVG | ≤ 0.2 |
| RFKD | ≤ 0.2 |
| LLAH | ≤ 0.2 |
| KLSS | ≤ 0.2 |
| YSYS | ≤ 0.2 |
| RRVQ | ≤ 0.2 |
| RRVG | 0.836 |
| RRKG | 0.708 |
| RRKK | ≤ 0.2 |
| RRKF | ≤ 0.2 |

| Variant | one-hybrid fitness for binding parS DNA |
| --- | --- |
| RRVR | ≤ 0.2 |
| LFLG | ≤ 0.2 |
| SWLK | ≤ 0.2 |
| PTSL | ≤ 0.2 |
| QPAA | ≤ 0.2 |
| FRES | ≤ 0.2 |
| PPSL | ≤ 0.2 |
| SYQW | ≤ 0.2 |
| DTNA | ≤ 0.2 |
| RTNA | 0.722 |
| RTDA | 0.554 |
| RGDA | 0.235 |
| NTNA | ≤ 0.2 |
| WHYV | ≤ 0.2 |
| HFVM | ≤ 0.2 |
| QFAC | ≤ 0.2 |
| RLGN | 0.469 |
| RIGH | 0.246 |
| RIGD | ≤ 0.2 |
| RDGG | ≤ 0.2 |
| RSGK | ≤ 0.2 |
| RCGG | 1.01 |
| RPGG | ≤ 0.2 |
| RLGG | 0.995 |
| RIGG | 1.02 |

| Variant | one-hybrid fitness for binding parS DNA |
| --- | --- |
| RLGH | 0.204 |
| RSGG | 0.998 |
| REGG | 0.2 |
| HLHN | ≤ 0.2 |
| EVNR | ≤ 0.2 |
| RCWR | ≤ 0.2 |
| NFVA | ≤ 0.2 |
| MAPR | ≤ 0.2 |
| YLCV | ≤ 0.2 |
| DLKG | ≤ 0.2 |
| TWYC | ≤ 0.2 |
| TAYD | ≤ 0.2 |
| PPTG | ≤ 0.2 |
| RQIG | 0.805 |
| RQIH | ≤ 0.2 |
| RQPG | 0.514 |
| RQIN | 0.248 |
| RQPH | ≤ 0.2 |
| RQPD | ≤ 0.2 |
| LCRT | ≤ 0.2 |
| CNIR | ≤ 0.2 |
| TNIS | ≤ 0.2 |
| ASKM | ≤ 0.2 |
| RSNH | 0.203 |
| RCNP | ≤ 0.2 |

| Variant | one-hybrid fitness for binding parS DNA |
| --- | --- |
| RSDS | 0.939 |
| RCDS | 1.02 |
| RSDH | ≤ 0.2 |
| RSND | ≤ 0.2 |
| RSDP | ≤ 0.2 |
| RCDP | 0.204 |
| RCNS | 0.908 |
| RSNS | 0.959 |
| RPNS | ≤ 0.2 |
| RPDS | ≤ 0.2 |
| FIST | ≤ 0.2 |
| SDVE | ≤ 0.2 |
| QNER | ≤ 0.2 |
| HDLW | ≤ 0.2 |
| GHTP | ≤ 0.2 |
| IPGC | ≤ 0.2 |
| FIPR | ≤ 0.2 |
| LDNV | ≤ 0.2 |
| RTTN | 0.415 |
| RITC | 0.962 |
| RMTP | ≤ 0.2 |
| RTTQ | ≤ 0.2 |
| RITR | ≤ 0.2 |
| RITY | 0.443 |
| RMTC | 0.985 |

| Variant | one-hybrid fitness for binding parS DNA |
| --- | --- |
| RMTR | ≤ 0.2 |
| RETC | ≤ 0.2 |
| RTTC | 0.991 |
| RSTQ | ≤ 0.2 |
| RSTC | 0.97 |
| QHHF | ≤ 0.2 |
| PRIV | ≤ 0.2 |
| VMLC | ≤ 0.2 |
| DQKI | ≤ 0.2 |
| NPVG | ≤ 0.2 |
| FASY | ≤ 0.2 |
| GGAS | ≤ 0.2 |
| RDTC | ≤ 0.2 |
| RRTC | 0.616 |
| RRTR | ≤ 0.2 |
| RKTN | 0.336 |
| RKTC | 0.793 |
| RHTH | ≤ 0.2 |
| RHTC | 0.946 |
| NRTC | ≤ 0.2 |
| RHTY | 0.41 |
| RKTP | ≤ 0.2 |
| RCTC | 1 |
| RPTC | ≤ 0.2 |
| MMQL | ≤ 0.2 |

| Variant | one-hybrid fitness for binding parS DNA |
| --- | --- |
| GRRM | ≤ 0.2 |
| RHSV | ≤ 0.2 |
| AKSG | ≤ 0.2 |
| REHW | ≤ 0.2 |
| EAGS | ≤ 0.2 |
| KYAG | ≤ 0.2 |
| ELVS | ≤ 0.2 |
| SVCS | ≤ 0.2 |
| LPIR | ≤ 0.2 |
| GTYV | ≤ 0.2 |
| VEST | ≤ 0.2 |
| SGLP | ≤ 0.2 |
| CLRH | 0.227 |
| RFTC | 0.95 |
| RFTN | 0.405 |
| NFTC | ≤ 0.2 |
| RLTN | 0.43 |
| RLTM | 0.346 |
| RLTC | 1 |
| RATN | 0.436 |
| RATC | 0.982 |
| RATP | ≤ 0.2 |
| REFP | ≤ 0.2 |
| GDAW | ≤ 0.2 |
| RNAM | 0.243 |

| Variant | one-hybrid fitness for binding parS DNA |
| --- | --- |
| RNFK | ≤ 0.2 |
| RNAT | 0.686 |
| RNFT | 0.573 |
| RNFF | ≤ 0.2 |
| RNAK | ≤ 0.2 |
| VNTS | ≤ 0.2 |
| NGQK | ≤ 0.2 |
| QLDA | ≤ 0.2 |
| AVCE | ≤ 0.2 |
| APET | ≤ 0.2 |
| RRTN | 0.695 |
| RRTH | ≤ 0.2 |
| RRTS | 0.651 |
| RRTQ | ≤ 0.2 |
| RRTP | ≤ 0.2 |
| RRTD | ≤ 0.2 |
| APDT | ≤ 0.2 |
| CSER | ≤ 0.2 |
| DLWS | ≤ 0.2 |
| MGLC | ≤ 0.2 |
| GWAG | ≤ 0.2 |
| KEHC | ≤ 0.2 |
| REVT | ≤ 0.2 |
| RPVT | ≤ 0.2 |
| RDVT | ≤ 0.2 |

| Variant | one-hybrid fitness for binding parS DNA |
| --- | --- |
| RCVT | 0.843 |
| RSVT | 0.707 |
| CVDQ | ≤ 0.2 |
| ITTC | ≤ 0.2 |
| LKCF | ≤ 0.2 |
| HKKY | ≤ 0.2 |
| RIIY | 0.398 |
| RIIH | 0.233 |
| RIPG | 0.703 |
| RIPF | ≤ 0.2 |
| RIPR | ≤ 0.2 |
| RIIG | 0.924 |
| DMEL | ≤ 0.2 |
| CRVS | ≤ 0.2 |
| QASM | ≤ 0.2 |
| RYKF | 0.257 |
| RYVP | ≤ 0.2 |
| RYVD | ≤ 0.2 |
| RYVG | 0.899 |
| RYKQ | ≤ 0.2 |
| RYKG | 0.91 |
